For 28 molecules, morphology score and SARS-CoV-2 infection rate results are on record in the supplement of paper PMC13380429.

The subject of the first experiment is Vero E6 infected with SARS-CoV-2. The experiment can be described thus: morphology score (similarity to uninfected cells); higher = more like uninfected cells. Particulars: 24 h.
As for `CN[C@H](CC(C)C)C(=O)N[C@H]1C(=O)N[C@@H](CC(N)=O)C(=O)N[C@H]2C(=O)N[C@H]3C(=O)N[C@H](C(=O)N[C@H](C(=O)O)c4cc(O)cc(O)c4-c4cc3ccc4O)[C@H](O)c3ccc(c(Cl)c3)Oc3cc2cc(c3O[C@@H]2O[C@H](CO)[C@@H](O)[C@H](O)[C@H]2O[C@H]2C[C@](C)(N)[C@H](O)[C@H](C)O2)Oc2ccc(cc2Cl)[C@H]1O` (10 µM), the morphology score came out at 0.0907.

`Oc1cc(O)c(Cl)cn1` [gimeracil] (10 µM): the morphology score amounted to 0.103.

Regarding `COc1ccc(Cc2nccc3cc(OC)c(OC)cc23)cc1OC` [papaverine] (10 µM), the morphology score turned out to be 0.169.

Molecule `CC(C)CC(NC(=O)OCC1c2ccccc2-c2ccccc21)C(=O)O` (stereo in doubt) (10 µM) had a morphology score of 0.145.

In turn, `Cc1c2oc3c(C)ccc(C(=O)N[C@@H]4C(=O)N[C@H](C(C)C)C(=O)N5CCC[C@H]5C(=O)N(C)CC(=O)N(C)[C@@H](C(C)C)C(=O)O[C@@H]4C)c3nc-2c(C(=O)N[C@@H]2C(=O)N[C@H](C(C)C)C(=O)N3CCC[C@H]3C(=O)N(C)CC(=O)N(C)[C@@H](C(C)C)C(=O)O[C@@H]2C)c(N)c1=O` [dactinomycin] (10 µM) yielded a morphology score of -0.16.

Turning to `C[N+](C)(C)CCOC(=O)CCC(=O)OCC[N+](C)(C)C` [succinylcholine-chloride] (10 µM), the morphology score is -0.0136.

Another experiment shares this test system. The experiment can be described thus: SARS-CoV-2 infection rate relative to infected DMSO; higher = more infection, active = 60 or less. Particulars: 24 h.
Consider `CNc1nc(C)nc(N[C@H]2CCC[C@@H](C(=O)NCc3ccc(C#N)cc3C(F)(F)F)C2)n1` (10 µM), for which the SARS-CoV-2 infection rate is 104% (inactive).

In the case of `CCCc1cc(C(N)=S)ccn1` [protionamide] (10 µM), the SARS-CoV-2 infection rate was 98% (inactive).

Consider `CCN1CCN(Cc2ccc(Nc3ncc(F)c(-c4cc(F)c5nc(C)n(C(C)C)c5c4)n3)nc2)CC1` [abemaciclib] (10 µM), for which the SARS-CoV-2 infection rate is 107% (inactive).

With `O=C(c1cncc(Br)c1)N1CCC(N2CCCC2)CC1` (10 µM), the SARS-CoV-2 infection rate was 108% (inactive).

On to `C[N+]1(C)CCC(OC(=O)C(O)(c2ccccc2)C2CCCC2)C1` (stereo not drawn) [glycopyrrolate] (10 µM), for which the SARS-CoV-2 infection rate was 107% (inactive).

As to `CC(C)(C#N)c1ccc(N2C(=O)OCc3cnc4ccc(-c5cnc6ccccc6c5)cc4c32)cc1` (10 µM), the SARS-CoV-2 infection rate is 104% (inactive).

Regarding `COc1cccc2c1C(=O)c1c(O)c3c(c(O)c1C2=O)C[C@@](O)(C(=O)CO)C[C@@H]3O[C@H]1C[C@H](N)[C@H](O[C@@H]2CCCCO2)[C@H](C)O1` [pirarubicin] (10 µM), the SARS-CoV-2 infection rate was 118% (inactive).

As for `O=C1NCCN1c1ncc([N+](=O)[O-])s1` [niridazole] (10 µM), the SARS-CoV-2 infection rate is 95% (inactive).

With `CCS(=O)(=O)N1CCC([C@@H](C)n2c(C)c(C(=O)NCc3c(OC)cc(C)[nH]c3=O)c3ccccc32)CC1` (10 µM), the SARS-CoV-2 infection rate is 102% (inactive).

With `COc1ccc(CNCc2cccc3ccccc23)cc1` (10 µM), the SARS-CoV-2 infection rate was 105% (inactive).

As for `COc1cc(N)cn[n+]1-c1ccccc1` [amezinium] (10 µM), the SARS-CoV-2 infection rate is 100% (inactive).

On to `CCOC(=O)C1=C(C)NC(C)=C(C(=O)OC)C1c1cccc(Cl)c1Cl` (stereo not drawn) [felodipine] (10 µM), for which the SARS-CoV-2 infection rate was 112% (inactive).

Turning to `CN1C(CSCC(F)(F)F)Nc2cc(Cl)c(S(N)(=O)=O)cc2S1(=O)=O` (stereo not drawn) [polythiazide] (10 µM), the SARS-CoV-2 infection rate was 100% (inactive).

For the molecule `CN1CCCC(n2nc(Cc3ccc(Cl)cc3)c3ccccc3c2=O)CC1` (stereo not drawn) [azelastine] (10 µM), the SARS-CoV-2 infection rate was 72% (inactive).

As to `CC(C)c1ccc(NC(=O)Cn2cnc3c2c(=O)n(C)c(=O)n3C)cc1` (10 µM), the SARS-CoV-2 infection rate was 109% (inactive).

Turning to `CCc1c(-c2ccccc2)c(-c2ccccc2)nn1-c1ccccc1-c1cccc(OCC(=O)O)c1` (10 µM), the SARS-CoV-2 infection rate was 96.5% (inactive).

For the molecule `Cc1occc(=O)c1[O-].Cc1occc(=O)c1[O-].[O]=[V+2]` [bis(maltolato)oxovanadium(IV)] (10 µM), the SARS-CoV-2 infection rate is 106% (inactive).

Turning to `CCC(CC)Nc1nc(C)c(-c2ccc(OC(F)(F)F)cc2OC)nc1OC` (10 µM), the SARS-CoV-2 infection rate was 86.5% (inactive).

On to `CNCC(=O)O` [sarcosine] (10 µM), for which the SARS-CoV-2 infection rate was 108% (inactive).

Turning to `Cc1ncc(CN2CC=C(c3ccccc3)CC2)c(N)n1` (10 µM), the SARS-CoV-2 infection rate is 108% (inactive).

With `CCn1c(-c2nonc2N)nc2cncc(C(=O)N3CC[C@H](N)C3)c21` (0.833333 µM), the SARS-CoV-2 infection rate was 87% (inactive).

With `C=C[C@@]1(C)CC(=O)[C@]2(O)[C@@]3(C)[C@@H](O)CCC(C)(C)[C@@H]3[C@H](O)[C@H](OC(C)=O)[C@@]2(C)O1` [colforsin] (10 µM), the SARS-CoV-2 infection rate was 83% (inactive).
